According to PubChem BioAssay (NCATS):
“And” between values parts separate entries of the source, which are not always exact repeats. Identical values can stand only once. Records with an inconclusive call do not appear. The source made the active and inactive calls. Unless noted, the call rests on the fitted dose curve.

What was measured:
[1] = AP1 Signaling Pathway (AID 357; active means well fitted curve in either direction with a large enough effect, not every such curve was filed as active;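 further: ME-180 reporter cells stimulated with EGF at its EC50 level; on the % scale 0 is the no-effect control and ±100 the full control effect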); conditions: ME-180 AP-1-bla reporter, EGF-induced, beta-lactamase ratio, 5 h; at 7.69 µM (top of the series) unless noted
Summary of the method: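 Titration-series screen for positive or negative modulators of EC50 EGF-induced signaling in ME-180 cells carrying an AP-1-driven beta-lactamase reporter. After 5 hours at 37 degrees Celsius, CCF4 460nm/530nm emission ratio gave %Activity; AC50 values derived.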

[2] = NFAT Signaling Pathway (AID 444; active means well fitted curve in either direction with a large enough effect, not every such curve was filed as active;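 further: carbachol stimulus at about its EC50 of 1 µM final; on the % scale 0 is the no-effect control and ±100 the full control effect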); conditions: Jurkat NFAT-bla M1, carbachol, beta-lactamase ratio, 5 h; at 7.69 µM (top of the series) unless noted
Summary of the method: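 Jurkat cells with NFAT-driven β-lactamase reporter and co-expressed M1 receptor, stimulated with carbachol (final 1 uM, ~EC50), compound titration, 5 h at 37 °C. CCF4 loaded 1 h at RT; 460/530 nm ratio gave %activity and AC50.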

[3] = Stat Signaling Pathway (AID 446; active means well fitted curve in either direction with a large enough effect, not every such curve was filed as active;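 further: ME-180 cervical cancer cells given 40 pM IL-6 alongside compound; SIE-controlled beta-lactamase reporter measured as 460/530 nm FRET emission ratio; on the % scale 0 is the no-effect control and ±100 the full control effect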); conditions: ME-180 SIE beta-lactamase reporter, IL-6 stimulated, 5 h; at 7.69 µM (top of the series) unless noted
Summary of the method: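 ME-180 cells carrying a SIE-driven beta-lactamase reporter are stimulated with 40 pM IL-6 for 5 h at 37C in the presence of compound. The 460/530 nm FRET substrate ratio is read after 2.5 h at RT. Data are normalised to 300 pM IL-6 and to 125 nM JAK inhibitor controls.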

[4] = biological target: Glucocorticoid receptor (Homo sapiens) (UniProt P04150); experiment: GR-GFP Redistribution (AID 450;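 active means compounds whose dose series gives a full or clear partial fitted curve of increased nuclear translocation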; further: potency means the concentration at half of the fitted maximal effect); conditions: U2OS GR-GFP nuclear translocation, laser cytometry, 2 h
Chain of Glucocorticoid receptor (Homo sapiens) (P04150 whole entry, looked up, the tested form may be a part): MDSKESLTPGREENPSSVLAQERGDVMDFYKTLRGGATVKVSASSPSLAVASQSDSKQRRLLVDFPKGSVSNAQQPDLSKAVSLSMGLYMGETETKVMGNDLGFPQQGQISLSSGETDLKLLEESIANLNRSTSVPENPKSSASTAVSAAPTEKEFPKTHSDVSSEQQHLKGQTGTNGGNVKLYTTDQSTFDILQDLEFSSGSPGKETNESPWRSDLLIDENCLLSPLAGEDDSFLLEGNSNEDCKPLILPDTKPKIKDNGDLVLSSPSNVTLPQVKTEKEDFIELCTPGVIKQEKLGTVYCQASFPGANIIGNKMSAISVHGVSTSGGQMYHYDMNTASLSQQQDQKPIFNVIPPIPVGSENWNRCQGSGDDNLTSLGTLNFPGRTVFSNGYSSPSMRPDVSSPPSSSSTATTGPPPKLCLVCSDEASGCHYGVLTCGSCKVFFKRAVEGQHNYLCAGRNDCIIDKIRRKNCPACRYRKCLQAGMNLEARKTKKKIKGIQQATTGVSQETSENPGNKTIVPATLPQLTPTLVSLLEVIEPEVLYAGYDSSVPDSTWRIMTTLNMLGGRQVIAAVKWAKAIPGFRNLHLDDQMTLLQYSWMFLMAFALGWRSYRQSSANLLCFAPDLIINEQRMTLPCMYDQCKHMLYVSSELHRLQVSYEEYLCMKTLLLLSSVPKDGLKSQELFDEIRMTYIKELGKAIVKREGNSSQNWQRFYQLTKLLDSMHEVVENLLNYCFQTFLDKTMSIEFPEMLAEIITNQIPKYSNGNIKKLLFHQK

[5] = biological target: Glucocorticoid receptor (Homo sapiens) (UniProt P04150); experiment: GR-EFC Redistribution (AID 451); conditions: CHO-K1 GR-EFC translocation, beta-gal luminescence, 2 h; further: potency means the concentration at half of the fitted maximal effect
Summary of the method: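 CHO-K1 cells expressing nuclear EA and GR-ED fragments of b-gal; compounds titrated up to 46 uM final, 2 h at 37 C. GR nuclear translocation read as complemented b-gal luminescence after 1 h RT detection.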

[6] = biological target: Mitogen-activated protein kinase 10 (Mus musculus) (UniProt Q61831); experiment: JNK3 AlphaScreen Assay (AID 530; active means well fitted curve in either direction with a large enough effect, not every such curve was filed as active;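 further: kinase came from lysate of stimulated human HepG2 cells; signal reports phosphorylation of biotinylated GST-cJun 1-79 at Ser73 with 10 µM ATP; on the % scale 0 is the no-effect control and ±100 the full control effect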); conditions: JNK3 lysate, c-Jun phosphorylation; series mostly up to 57.1 µM
Summary of the method: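 qHTS format: compounds tested as titrations against IL-1beta/TNF-alpha-activated HepG2 lysate JNK3 with biotin-GST-cJun substrate and 10 uM ATP at room temperature. Loss of anti-phospho-cJun AlphaScreen signal indicates inhibition.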

[7] = biological target: 3',5'-cyclic-AMP phosphodiesterase 4B (Homo sapiens) (UniProt Q07343); experiment: qHTS Assay for Inhibitors of PDE-IV (AID 607; active means well fitted activation curve with a large enough effect in the main read-out, with a control signal flat, not every such curve was filed as active; further: % of control where 0% means no effect); conditions: HEK293 ACTOne CNG channel cells, membrane potential fluorescence; series mostly up to 22.9 µM
Chain of 3',5'-cyclic-AMP phosphodiesterase 4B (Homo sapiens) (Q07343 whole entry, looked up): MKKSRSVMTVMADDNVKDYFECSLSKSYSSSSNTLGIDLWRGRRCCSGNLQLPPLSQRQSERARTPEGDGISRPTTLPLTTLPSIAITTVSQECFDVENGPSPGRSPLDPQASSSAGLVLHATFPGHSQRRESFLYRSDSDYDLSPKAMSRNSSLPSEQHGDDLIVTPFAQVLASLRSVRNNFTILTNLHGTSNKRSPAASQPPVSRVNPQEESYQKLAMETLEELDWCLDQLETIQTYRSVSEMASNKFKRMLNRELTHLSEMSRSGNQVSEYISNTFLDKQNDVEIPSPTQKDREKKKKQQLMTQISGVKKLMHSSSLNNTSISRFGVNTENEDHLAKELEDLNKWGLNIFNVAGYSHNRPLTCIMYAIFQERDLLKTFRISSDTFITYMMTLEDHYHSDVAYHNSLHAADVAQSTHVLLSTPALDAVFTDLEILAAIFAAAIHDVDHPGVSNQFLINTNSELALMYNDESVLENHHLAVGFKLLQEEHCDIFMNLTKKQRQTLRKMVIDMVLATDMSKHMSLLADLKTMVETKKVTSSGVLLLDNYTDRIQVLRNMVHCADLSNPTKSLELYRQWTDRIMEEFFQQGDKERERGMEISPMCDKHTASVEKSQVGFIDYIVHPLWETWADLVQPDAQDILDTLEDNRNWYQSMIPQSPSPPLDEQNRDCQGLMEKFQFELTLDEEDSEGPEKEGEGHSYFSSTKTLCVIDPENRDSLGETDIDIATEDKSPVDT
Summary of the method: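 HEK293 ACTOne cells with CNG channel (1000/well), endogenous PDE4; membrane potential dye, compounds up to 22.9 uM final. Fluorescence Ex 535/Em 590; RO 20-1724 (100 uM final) as reference.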

[8] = qHTS Assay for Lipid Storage Modulators (AID 1519); conditions: Drosophila S3 cells, BODIPY lipid droplet/cell ratio, laser cytometry, cells loaded with oleic acid
Summary of the method: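 Cells seeded at 5,000 per well were treated with compounds over a concentration series and loaded with oleic acid (400 uM, as added). Lipid droplet fluorescence (488 nm excitation, 500-530 nm channel) was read by laser-scanning cytometry and normalized to 20 uM Triacsin C.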

[9] = biological target: Ubiquitin carboxyl-terminal hydrolase 1 (Homo sapiens) (UniProt O94782); experiment: Inhibitors of USP1/UAF1: Pilot qHTS (AID 504865; active means well fitted curve in the direction sought with a large enough effect; an effect the other way counts as inactive or inconclusive;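 further: rhodamine fluorescence freed from ubiquitin-rhodamine substrate followed over time; top concentration of the series differs between compounds; on the % scale 0 is the no-effect control and ±100 the full control effect; nearly all actives have a fitted effect of over 35% in size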); conditions: purified USP1/UAF1, Ub-rhodamine cleavage fluorescence; series mostly up to 54.9 µM
Chain of Ubiquitin carboxyl-terminal hydrolase 1 (Homo sapiens) (O94782 whole entry, looked up): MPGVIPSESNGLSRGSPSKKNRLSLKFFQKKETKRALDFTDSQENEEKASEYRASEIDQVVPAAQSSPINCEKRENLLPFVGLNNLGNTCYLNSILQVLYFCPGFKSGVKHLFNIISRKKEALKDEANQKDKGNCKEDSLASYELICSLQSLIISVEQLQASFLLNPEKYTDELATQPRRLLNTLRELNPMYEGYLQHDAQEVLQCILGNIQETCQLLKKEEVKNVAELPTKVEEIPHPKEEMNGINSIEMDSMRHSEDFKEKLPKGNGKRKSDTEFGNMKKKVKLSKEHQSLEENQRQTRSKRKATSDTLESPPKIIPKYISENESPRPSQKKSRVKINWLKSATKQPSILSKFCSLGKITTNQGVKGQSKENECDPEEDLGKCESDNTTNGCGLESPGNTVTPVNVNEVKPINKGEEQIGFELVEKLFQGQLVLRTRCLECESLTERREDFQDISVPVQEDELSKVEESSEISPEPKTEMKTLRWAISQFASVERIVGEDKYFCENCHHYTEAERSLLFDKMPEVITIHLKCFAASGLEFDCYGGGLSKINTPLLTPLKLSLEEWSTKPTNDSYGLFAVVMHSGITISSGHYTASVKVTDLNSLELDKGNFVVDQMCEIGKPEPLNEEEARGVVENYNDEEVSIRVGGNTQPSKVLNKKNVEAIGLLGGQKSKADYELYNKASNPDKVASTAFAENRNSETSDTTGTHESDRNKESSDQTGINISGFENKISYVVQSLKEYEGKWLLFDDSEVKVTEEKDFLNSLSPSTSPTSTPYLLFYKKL
Summary of the method: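 Kinetic fluorescence assay: 1nM USP1/UAF1, 15 min compound preincubation, then 150nM Ub-Rho; 480/540 nm.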

[10] = biological target: Cytochrome P450 1A2 (Homo sapiens) (UniProt P05177); experiment: p450-cyp1a2 (AID 410); conditions: recombinant CYP1A2, luciferin-ME demethylation, luminescence; series mostly up to 57 µM; further: potency means the concentration at half of the fitted maximal effect;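 on activity change, negative = inhibition: -100% = full effect of reference inhibitor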
Chain of Cytochrome P450 1A2 (Homo sapiens) (P05177 whole entry, looked up): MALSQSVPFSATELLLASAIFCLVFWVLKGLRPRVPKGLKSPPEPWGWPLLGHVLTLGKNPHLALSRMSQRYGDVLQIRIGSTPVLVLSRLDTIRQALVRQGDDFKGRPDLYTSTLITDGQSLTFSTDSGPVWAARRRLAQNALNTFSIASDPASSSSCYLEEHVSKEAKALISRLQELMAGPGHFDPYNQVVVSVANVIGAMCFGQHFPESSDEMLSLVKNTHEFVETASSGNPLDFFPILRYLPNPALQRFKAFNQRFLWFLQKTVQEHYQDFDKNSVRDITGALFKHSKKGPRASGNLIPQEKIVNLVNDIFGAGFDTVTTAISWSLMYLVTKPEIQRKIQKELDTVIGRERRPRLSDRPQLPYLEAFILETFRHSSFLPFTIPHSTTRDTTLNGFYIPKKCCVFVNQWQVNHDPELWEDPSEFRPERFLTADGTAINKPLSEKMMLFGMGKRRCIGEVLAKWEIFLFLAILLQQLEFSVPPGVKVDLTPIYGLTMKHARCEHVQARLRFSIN
Summary of the method: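 Inhibition was calculated relative to 57 uM furafylline (full inhibition). The reaction used human CYP1A2 at 20nM with Luciferin-ME at its Km, 100uM, driven by an NADPH-regenerating system for 60 min at room temperature.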

[11] = Primary qHTS for small molecule stabilizers of the endoplasmic reticulum resident proteome: Secreted ER Calcium Modulated Protein (SERCaMP) assay (AID 1508630; active means well fitted curve in the direction sought with a large enough effect; an effect the other way counts as inactive or inconclusive; further: on the % scale 0 is the no-effect control and ±100 the full control effect); conditions: SH-SY5Y GLuc-SERCaMP (Gaussia luciferase released on ER calcium loss) secretion, thapsigargin, luminescence; series mostly up to 38.4 µM
Summary of the method: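 GLuc-SERCaMP-expressing SH-SY5Y cells, pretreated 16 h with compound, are challenged with thapsigargin to empty ER calcium stores; after 4 h, coelenterazine is added directly to the medium and luminescence is imaged.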

[12] = biological target: Cytochrome P450 3A4 (Homo sapiens) (UniProt P08684); experiment: qHTS Assay for Inhibitors and Substrates of Cytochrome P450 3A4 (AID 884; active means well fitted curve in the direction sought with a large enough effect; an effect the other way counts as inactive or inconclusive; further: nearly all actives have a fitted effect of over 50% in size; further: potency means the concentration at half of the fitted maximal effect); conditions: recombinant CYP3A4, Luciferin-PPXE luminescence; series mostly up to 57.1 µM
Chain of Cytochrome P450 3A4 (Homo sapiens) (P08684 whole entry, looked up): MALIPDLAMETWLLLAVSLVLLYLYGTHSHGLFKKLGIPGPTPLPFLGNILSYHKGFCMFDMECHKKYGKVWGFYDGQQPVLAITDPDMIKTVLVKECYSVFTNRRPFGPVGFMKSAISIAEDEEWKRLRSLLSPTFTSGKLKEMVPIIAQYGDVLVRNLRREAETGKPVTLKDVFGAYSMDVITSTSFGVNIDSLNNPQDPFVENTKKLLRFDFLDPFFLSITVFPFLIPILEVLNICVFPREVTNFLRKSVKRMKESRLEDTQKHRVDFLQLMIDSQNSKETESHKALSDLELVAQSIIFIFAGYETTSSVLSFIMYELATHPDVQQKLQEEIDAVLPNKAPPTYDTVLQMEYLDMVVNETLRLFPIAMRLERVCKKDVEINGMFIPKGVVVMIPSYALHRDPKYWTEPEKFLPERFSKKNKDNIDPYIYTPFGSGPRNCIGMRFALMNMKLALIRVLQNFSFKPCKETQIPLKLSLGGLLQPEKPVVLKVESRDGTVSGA
Summary of the method: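 20 nM human CYP3A4 with 25 uM Luciferin-PPXE (at KM) in 200 mM KPO4, preincubated 10 min with compound; NADPH regeneration started a 60 min RT reaction. Luciferin detected by luminescence, normalized to 57 uM ketoconazole as full inhibition.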

[13] = Confirmation and Secondary Assay for Modulators of Hemoglobin Beta Chain Splicing at IVS2 654 locus (AID 910; active means well fitted curve in the direction sought with a large enough effect; an effect the other way counts as inactive or inconclusive;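 further: HeLa cells stably carrying EGFP split by mutant beta-globin IVS2-654 intron; % of control where 0% means no effect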); conditions: HeLa EGFP-654 splicing reporter, GFP fluorescence, 48 h; series mostly up to 38.3 µM
Summary of the method: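 HeLa cells stably expressing EGFP interrupted by β-globin IVS2-654 intron, seeded overnight in Opti-MEM/2% FCS, then treated 2 days at 37 °C. Restored splicing read as total peak GFP intensity per well by laser scanning cytometry (488 nm excitation, 500–520 nm emission); 500 nM antisense PNA as control.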

[14] = Confirmation and Secondary Assay for Modulators of Hemoglobin Beta Chain Splicing at IVS2 705 locus (AID 930; active means well fitted curve in the direction sought with a large enough effect; an effect the other way counts as inactive or inconclusive;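 further: HeLa cells stably expressing the EGFP-705 splicing reporter; GFP fluorescence per well restored by corrected splicing of the IVS2-705 intron in EGFP; % of control where 0% means no effect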); conditions: HeLa EGFP-705 splicing reporter, GFP fluorescence, 48 h; series mostly up to 38.3 µM
Summary of the method: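 Per-well GFP, captured at 1 x 8 µm resolution with 488 nm excitation, served as the read-out for HeLa EGFP-705 cells incubated 2 days with test compound versus DMSO.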

[15] = biological target: Rap guanine nucleotide exchange factor 3 (Homo sapiens) (UniProt O95398); experiment: Confirmatory qHTS for agonist of cAMP-regulated guanine nucleotide exchange factor 3 (EPAC1) (AID 1645881; active means well fitted curve in the direction sought with a large enough effect; an effect the other way counts as inactive or inconclusive;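 further: EPAC1 catalysed release of BODIPY-GDP from Rap1B seen as fluorescence loss; 100% = effect of cAMP agonist control; nearly all actives have a fitted effect of over 75% in size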); conditions: EPAC1 Rap1B BODIPY-GDP exchange fluorescence; series mostly up to 154 µM
Chain of Rap guanine nucleotide exchange factor 3 (Homo sapiens) (O95398 whole entry, looked up): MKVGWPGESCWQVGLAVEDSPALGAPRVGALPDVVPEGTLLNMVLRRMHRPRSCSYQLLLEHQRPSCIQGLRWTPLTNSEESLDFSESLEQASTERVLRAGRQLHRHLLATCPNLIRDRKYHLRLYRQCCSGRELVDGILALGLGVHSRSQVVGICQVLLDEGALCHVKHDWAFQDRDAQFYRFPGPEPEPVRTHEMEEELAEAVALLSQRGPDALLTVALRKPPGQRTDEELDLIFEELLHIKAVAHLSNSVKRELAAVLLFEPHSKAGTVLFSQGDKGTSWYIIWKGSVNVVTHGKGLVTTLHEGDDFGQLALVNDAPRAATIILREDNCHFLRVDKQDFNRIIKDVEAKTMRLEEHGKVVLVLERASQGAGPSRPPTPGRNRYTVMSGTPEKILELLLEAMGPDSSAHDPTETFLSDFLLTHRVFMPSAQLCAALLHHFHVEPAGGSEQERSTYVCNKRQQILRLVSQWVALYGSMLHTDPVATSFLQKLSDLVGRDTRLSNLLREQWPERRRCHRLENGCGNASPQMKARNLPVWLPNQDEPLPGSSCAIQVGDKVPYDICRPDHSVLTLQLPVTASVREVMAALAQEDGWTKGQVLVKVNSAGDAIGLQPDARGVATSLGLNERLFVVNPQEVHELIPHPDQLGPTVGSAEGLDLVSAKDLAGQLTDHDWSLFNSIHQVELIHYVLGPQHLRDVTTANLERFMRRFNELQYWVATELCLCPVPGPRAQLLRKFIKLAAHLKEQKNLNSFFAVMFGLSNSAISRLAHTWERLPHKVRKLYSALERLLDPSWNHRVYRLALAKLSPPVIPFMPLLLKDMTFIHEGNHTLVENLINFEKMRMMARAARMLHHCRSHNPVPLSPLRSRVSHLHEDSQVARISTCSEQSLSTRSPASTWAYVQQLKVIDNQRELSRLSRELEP

[16] = biological target: Cytochrome P450 3A4 (Homo sapiens) (UniProt P08684); experiment: qHTS Assay for Activators of Cytochrome P450 3A4 (AID 885; active means well fitted curve in the direction sought with a large enough effect; an effect the other way counts as inactive or inconclusive; further: nearly all actives have a fitted effect of over 65% in size); conditions: recombinant CYP3A4, Luciferin-PPXE luminescence, 60 min; series mostly up to 57.1 µM
Summary of the method: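 Human CYP3A4 (20 nM) with Luciferin-PPXE at 25 uM (its KM) in 200 mM KPO4; 10 min compound preincubation, then NADPH regeneration and 60 min reaction at RT. Luciferin read by luminescence; normalized to 57 uM ketoconazole full inhibition.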

[17] = measured here: cell count channel max response
[18] = measured here: lipid channel max response

| Compound | activity change, negative = inhibition [1] | activity change, negative = inhibition [2] | activity, negative = inhibition [3] | Potency [4] | Potency [5] | Potency [6] | Potency [7] | activity change, negative = inhibition ([8]; at 25.7 µM (top of the series)) | activity change, negative = inhibition ([8]; at 57.5 µM (top of the series)) | max response [8, 17] | max response [8, 18] | Potency [9] | Potency [10] | outcome [11] | Potency [12] | Potency [13] | outcome [14] | Potency [15] | Potency [16] |
| --- | --- | --- | --- | --- | --- | --- | --- | --- | --- | --- | --- | --- | --- | --- | --- | --- | --- | --- | --- |
| N[C@H](Cn1ccc(=O)c(O)c1)C(=O)O | 2.81% [at 17.2 µM] (inactive) | -2.41% [at 17.2 µM] (inactive) | 3.76% [at 17.2 µM] (inactive) | > 20.6 µM (inactive) and > 46 µM (inactive) | > 20.6 µM (inactive) and > 46 µM (inactive) | inactive | inactive | -2.4% (inactive) | -2.6% (inactive) | -5.27% and -11.5% | -7.92% and -12.4% | inactive |  |  |  |  |  |  |  |
| N[C@@H](C(=O)O)c1ccc(O)c(C(=O)O)c1 |  |  |  | > 46 µM (inactive) | > 46 µM (inactive) | inactive | inactive |  |  |  |  | inactive | inactive | inactive |  |  |  |  |  |
| COc1ccc(Oc2ncc3nc(-c4ccccc4)c(=O)n(Cc4cccs4)c3n2)cc1 | -8.46% (inactive) | -1.01% (inactive) | -3.78% (inactive) | > 9.22 µM (inactive) | > 46 µM (inactive) | inactive | inactive |  |  |  |  |  |  | inactive |  |  |  |  |  |
| COc1cc2ccc(=O)oc2cc1O |  |  |  | > 20.6 µM (inactive) and > 46 µM (inactive) | > 20.6 µM (inactive) and > 46 µM (inactive) | inactive | inactive | -4.36% (inactive) | 6.76% (inactive) | -18% and -2.53% | -21.2% and 0.189% | inactive | 5.01 µM (active) and 12.6 µM (active) |  | inactive | inactive | inactive | inactive |  |
| CC(=O)Oc1ccccc1C(=O)Oc1ccccc1C(=O)O | 6.88% [at 17.2 µM] (inactive) | 3.91% [at 17.2 µM] (inactive) | 8.87% [at 17.2 µM] (inactive) | > 20.6 µM (inactive) | > 20.6 µM (inactive) | inactive |  | -1.86% (inactive) | -0.43% (inactive) | -2.66% and 0.474% | -5.13% and 0.698% | inactive | 12.6 µM (active) |  | inactive | inactive | inactive |  |  |
| COc1cc2c(cc1OC)C(=O)Cc1ccc3c(c1CN(C)CC2)OCO3 |  |  |  |  | > 46 µM (inactive) | inactive | inactive |  |  |  |  |  | inactive | inactive | inactive |  |  |  |  |
| CC[C@@]12CCCN3CCc4c(n(c5ccccc45)[C@](O)(C(=O)OC)C1)[C@H]32 | 13.8% [at 17.2 µM] (inactive) | -8.76% [at 17.2 µM] (inactive) and -13.1% [at 17.2 µM] (inactive) | 4.76% [at 17.2 µM] (inactive) and 8.92% [at 17.2 µM] (inactive) | > 20.6 µM (inactive) and > 46 µM (inactive) | > 20.6 µM (inactive) and > 46 µM (inactive) | inactive | inactive | -1.27% (inactive) and -2.91% (inactive) | 0.0973% (inactive) | 5.49% and 0.925% and 3.19% | 4.14% and 0.607% and 6.95% | inactive | inactive |  |  |  |  |  | inactive |
| CC(C)(C)c1cc(C(=O)/C=C/c2ccc(C(=O)O)cc2)cc(C(C)(C)C)c1 |  |  |  |  |  |  |  |  |  |  |  |  |  | inactive | 20 µM (active) |  |  |  | inactive |
